Screening data (PubChem)
This is a sample that favours compounds with a hit; in the whole collection about 19% have one here.
DT40 TDP1 CPT = DT40-hTDP1 cell growth loss with CPT. chicken DT40 Tdp1-/-;hTDP1 cells + 20 nM CPT, ATP luminescence, 48 h. Potency, µM (doses to about 46.2 µM), actives largely listed as inhibitors. actives 12% (n = 420,000); further: nearly all actives have a fitted effect of over 55% in size
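Chicken DT40 Tdp1-/- cells stably complemented with human TDP1 were seeded at 400 cells/well in medium containing 20 nM camptothecin, exposed to pin-transferred compounds, and grown at 37 °C for at least 48 hr. Viability was read as ATP luminescence.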
HT1080 IDH1KD tx = HT-1080 IDH1 knockdown cell toxicity (counter line); HT-1080 IDH1 knockdown viability, ATP luminescence, 48 h; Potency, µM (top dose mostly 46.1 µM), most hits filed as cytotoxic; actives 2% (n = 360,000); AID 686971
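HT-1080-IDH1KD cells (IDH1 knocked down), 750/well in RPMI with 5% FBS, treated with compound 48 h at 37 degrees C. Viability by CellTiter-Glo luminescence, normalised to DMSO and no-cell wells; concentration-response curves classed.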
HT1080-NT tox = kills 2HG-producing HT-1080-NT fibrosarcoma cells | actives 1.6% (n = 360,000) | HT-1080-NT fibrosarcoma viability, CellTiter-Glo ATP luminescence, 48 h | Potency, µM (series often up to 46.1 µM), usual class: cytotoxic | AID 686970;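 further: NT is the 2HG producing partner of a matched IDH1 knockdown line; nearly all actives have a fitted effect of over 55% in size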
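Viability of the 2HG-overproducing fibrosarcoma line after 48 hours of compound exposure at 37 degrees C was determined by luminescence with CellTiter-Glo, and concentration-effect curves were then fitted and categorized.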
IL1B secr inh = inhibitors of inflammasome signaling (IL-1 beta secretion); THP-1 LPS/ATP IL-1B secretion, AlphaLISA, 16 h; stronger effect = lower value; activity change, % at 57.5 µM; actives 4.7% (n = 360,000); AID 743279; in the data active means activity change below about -50%; inconclusive means mostly about -30% to -49%
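THP-1 cells pretreated 1 hr with compounds (up to 57.5 uM final), then stimulated with LPS (250 ng/mL final) plus ATP (1.25 mM final); secreted IL-1B measured by AlphaLISA after 16 hr, decreased signal indicating inhibition.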
DT40 TDP1 no CPT = qHTS for Inhibitors of human tyrosyl-DNA phosphodiesterase 1 (TDP1): qHTS in cells in absence of CPT; DT40 Tdp1-/- hTDP1 cells, no CPT, ATP luminescence, 48 h; Potency, µM (top dose mostly 46.2 µM), most hits filed as inhibitors; actives 15% (n = 420,000); further: nearly all actives have a fitted effect of over 55% in size
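Readout: luminescence from CellTiter-Glo after 30 min in the dark at RT. Cells: DT40 Tdp1-/- with stable hTDP1, 400/well. Exposure: compounds alone, ≥48 hr, 37 °C.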
A number is an active result; - = inactive; ? = inconclusive; . = no result given; ! = a repeat was not active. Unless noted, the call rests on the fitted dose curve; in most records, active means well fitted curve in the direction sought with a large enough effect; inconclusive means small, poorly fitted or top-dose-only effect, or another doubt; inactive means no such curve, though single readings can be large; an effect the other way counts as inactive or inconclusive.

SMILES	DT40 TDP1 CPT	HT1080 IDH1KD tx	HT1080-NT tox	IL1B secr inh	DT40 TDP1 no CPT
Cc1nc2ccccc2c(=O)n1-c1ccc(F)cc1	-	-	-	-	-
C/C=C(\C)C(=O)N[C@@H](c1ccccc1)[C@@H](O)C(=O)O[C@H]1C[C@@]2(O)[C@@H](OC(=O)c3ccccc3)C3[C@](C)(C(=O)[C@H](OC(C)=O)C(=C1C)C2(C)C)[C@H](O)C[C@H]1OC[C@@]31OC(C)=O (some centres not stated)	0.13µM	0.0052µM	0.046µM	-	0.16µM
CCOP(=O)(OCC)/C(=N/OC(=O)c1ccccc1C)C(N)=O	?	?	-	-103.5	13µM
CC1CN=C(NCc2ccc(F)cc2)S1 (configuration not stated)	-	-	-	-	-
COC12CCC3(CC1C(C)(O)C(C)(C)C)[C@H]1Cc4ccc(OC5OC(C(=O)O)[C@@H](O)C(O)[C@H]5O)c5c4[C@@]3(CCN1CC1CC1)C2O5 (some centres not stated)	-	-	-	-	-
C=C(C)CSc1nnc([C@@H](N)Cc2ccccc2)o1	-	-	-	-	-
CC(=O)OCC1=C(C(=O)O)N2C(=O)[C@@H](N)[C@H]2SC1	-	.	.	.	-
Cn1c(=O)oc2cc(S(=O)(=O)NC3CCCCCCC3)ccc21	-	-	-	-	?
N[C@H](C(=O)O)[C@@H]1CC(Cl)=NO1	1.7µM	.	.	.	2.1µM
COC(=O)C1=C(c2ccccc2OCc2ccccc2)C[C@@H]2CC[C@H]1N2C(=O)NCc1ccc(C(F)(F)F)cc1	?	-	-	?	?
COC(=O)C1=C(C(=O)OC)C2OC1c1cc3ccccc3cc12	0.461µM	3.26µM	?	-	0.731µM
O=c1[nH]sc2cc(F)ccc12	1.8µM	?	?	-108	2.3µM
CC(=O)c1ccc(N2CCN(S(=O)(=O)c3cc(-c4onc(C)c4C)ccc3C)CC2)cc1	8.2µM	.	.	.	9.2µM
O=C1NC(=O)C(=Cc2ccc(-c3ccccc3[N+](=O)[O-])o2)C(=O)N1	7.3µM	-	?	.	13µM
c1ccc(CCc2ccc3n2Cc2cnnn2-c2ccccc2-3)cc1	6.5µM	?	?	-58	?
O=C1NCCOC(=O)[C@@H](Cc2ccc(F)cc2)CC/C=C/C[C@@H]1CC(=O)N(CCO)Cc1ccccc1	20.6µM	-	-	-	23.1µM
CN(Cc1cccc(-c2ccncc2)c1)C(=O)Oc1ccc([N+](=O)[O-])cc1	20.6µM	?	?	-	16.4µM
CC(=O)OC1(c2ccccc2)CCN(C)C2CCCCC21 (configuration not stated)	-	-	-	-	-
CCCC(CCC)C(=O)OC[N+](C)(C)CCOC(=O)C(O)(c1ccccc1)C1CCCC1 (configuration not stated)	?	-	-	?	11.6µM
COC(=O)NC(=S)Nc1ccccc1NC(=S)NC(=O)OC	20.6µM!	.	.	-	?
C=CCNC(=O)c1c(N)n(Cc2ccco2)c2nc3ccccc3nc12	7.31µM	?	?	-	14.6µM
C[N+]12CCC(CC1)C(OC(=O)C(O)(c1ccccc1)c1ccccc1)C2 (configuration not stated)	-	-	?	-	-
Cc1ccc(NC(=O)N2CCN(c3cc(-c4noc(C)n4)ccc3C)CC2)c(F)c1	?	.	.	.	16µM
COc1ccc(C(=O)C(C)(C)NO)cc1	?	-	-	-	?
COCc1cc(OC(=O)N(C)C)nc(-c2ccccc2)n1	-	-	-	-	-
SMILES	DT40 TDP1 CPT	HT1080 IDH1KD tx	HT1080-NT tox	IL1B secr inh	DT40 TDP1 no CPT
COc1ccc(-c2ccc3n2Cc2cnnn2-c2ccccc2-3)cc1	?	-	-	-	?
COc1ccc2c(c1)c(C(=O)C(C)N1CCCCC1)c(C)n2C (configuration not stated)	-	-	-	-	-
CN(C)C(CNC(=O)Cc1c(Cl)cccc1Cl)c1ccccc1 (configuration not stated)	-	-	-	-	-
COc1ccc2nc(/N=C/c3c(O)n(-c4cccc(Cl)c4)c(=O)[nH]c3=O)sc2c1	?	-	-	-	?
COc1ccc(NC(=O)CN2C(=O)C(C)N=C(c3ccccc3)c3ccccc32)cc1OC (configuration not stated)	-	.	.	.	-
Cc1ccc(/C(CSc2nccn2-c2ncc(C(F)(F)F)cc2Cl)=N\O)cc1	?	-	-	-	18µM
O=C(Nc1ccc2c(c1)OCCO2)c1cccn(Cc2cccc([N+](=O)[O-])c2)c1=O	?	.	.	.	13µM
COC1CCC(OC2CC(C3(C)CCC4(CC(O)C(C)C(C(C)/C=C(\C)C(=O)C(C)CC(C)C(=O)O)O4)O3)OC3(OC(C4OC(O)(CO)C(C)CC4C)CC3C)C2C)OC1C (configuration not stated)	0.146µM	3.66µM	13µM	-54.2	0.146µM
COC(=O)[C@@H]1C[C@H]1[C@@H](NP(=O)(c1ccccc1)c1ccccc1)c1ccccc1	21µM	-	-	-	?
COCCOCCO	-	.	.	.	-
O=C1NC(=O)C(=Cc2cc3c(cc2[N+](=O)[O-])OCO3)C(=O)N1	-	-	-	-	?
O=C(c1ccc2c(c1)N(Cc1ccc(F)cc1)CCS2)N1CCC2(CC1)OCCO2	?	-	-	-65.0	?
CCC(C)C(=O)N[C@@H](c1ccccc1)[C@@H](O)C(=O)O[C@H]1C[C@@]2(O)[C@@H](OC(=O)c3ccccc3)C3[C@](C)(C(=O)[C@H](OC(C)=O)C(=C1C)C2(C)C)[C@@H](O)C[C@H]1OC[C@@]31OC(C)=O (some centres not stated)	0.029µM	?	0.18µM	-	0.18µM
CCOC(=O)Cn1cc(/C=N/NC(=O)CC#N)c2ccccc21	-	-	?	-54.7	-
Cc1ccc(N=Nc2cc(C)ccc2N)cc1	-	?	?	-	-
Cc1ccc(C)c(N2CCN(C(=O)C3CCN(Cc4nc(-c5cccc(Cl)c5)oc4C)CC3)CC2)c1	9.2µM	.	.	.	6.5µM
CCC1(C)CN(S(=O)(=O)OCC(Cl)(Cl)Cl)C(=O)N1 (configuration not stated)	-	-	-	-	-
CC(C)c1ccccc1NC1=NCCCS1	-	-	-	-	-
COC(=O)C1=C(c2ccccc2OCc2ccccc2)C[C@@H]2CC[C@H]1N2C(=O)NCc1cccc(C(F)(F)F)c1	?	-	-	-	16µM
O=C(O)[C@@H](O)[C@H](O)[C@H](O)[C@@H](O)C(=O)O	-	.	.	.	-
CC(=O)O[C@@]12CO[C@@H]1C[C@H](OC1OCC(O)C(O)C1O)[C@@]1(C)C(=O)[C@H](O)C3=C(C)[C@@H](OC(=O)[C@H](O)[C@@H](NC(=O)c4ccccc4)c4ccccc4)C[C@@](O)([C@@H](OC(=O)c4ccccc4)C12)C3(C)C (some centres not stated)	1.2µM	5.8µM	3.3µM	-	1µM
